# Bioassay records (PubChem)
# An excerpt weighted towards active compounds, which were near 18% of everything screened.
# IL1B secr inh: inhibitors of inflammasome signaling (IL-1 beta secretion) | THP-1 LPS/ATP IL-1B secretion, AlphaLISA, 16 h; stronger effect = lower value | activity change, % at 57.5 µM | 360,000 compounds, 4.7% hits | AID 743279; in the data active = activity change below about -50%; inconclusive = mostly about -30% to -49%
#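 Secreted IL-1B measured by AlphaLISA bead assay after 16 h compound exposure of THP-1 cells; compounds (final up to 57.5 uM) added 1 h before LPS (250 ng/mL) and ATP (1.25 mM) stimulation; lower signal means less secretion.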
# TDP1 inh: blocks human tyrosyl-DNA phosphodiesterase 1; Potency, µM (series often up to 130 µM), for the others: at the top dose activity change, negative = inhibition, usual class: inhibitors; 350,000 compounds, 0.28% hits; Q9NUW8; recombinant TDP1, AlphaScreen DNA substrate cleavage; AID 485290; note: potency is the fitted concentration of half-maximal effect; nearly all actives have a fitted effect of over 40% in size
#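 E. coli-derived human Tdp1, 1 nM final. Cpd preinc 15 min RT; substrate 15 nM final, 5 min RT; AS bead mix 10 ug/ml final, 10 min RT. Signal loss = tyrosine-FITC cleavage. No-enzyme wells = max signal.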
# DT40 TDP1 no CPT: qHTS for Inhibitors of human tyrosyl-DNA phosphodiesterase 1 (TDP1): qHTS in cells in absence of CPT | DT40 Tdp1-/- hTDP1 cells, no CPT, ATP luminescence, 48 h | Potency, µM (top dose mostly 46.2 µM), without a hit: at the highest dose activity change, negative = growth inhibition, most hits filed as inhibitors | 420,000 compounds, 15% hits; note: potency is the fitted concentration of half-maximal effect; nearly all actives have a fitted effect of over 55% in size
#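 Compound effects on proliferation are scored in DT40 Tdp1-/-;hTDP1 cells in the absence of CPT. ATP levels (CellTiter-Glo luminescence) are recorded after a ≥48 hr, 37 °C incubation.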
# CtBP-E1A blk: inhibitors of CtBP/E1A interaction. 340,000 compounds, 0.49% hits. activity change, % (test concentration not listed). AID 651724. AlphaScreen GST-E1A/His-CtBP binding, 1536-well; stronger effect = lower value; in the data active = activity change below about -65%; inconclusive = mostly about -30% to -63%
#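 GST-E1A and His-tagged CtBP (125 nM each as 5X stock) were preincubated with pin-transferred compound for 2 h at 37 °C in the dark, then glutathione donor and nickel acceptor beads were added for 1 h before AlphaScreen reading.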
# TDP1 cell CPT: growth inhibition of DT40 Tdp1-/-;hTDP1 cells with camptothecin (screen for TDP1 inhibitors) | Potency, µM (titrated, usually from 46.2 µM), without a hit: at the top dose activity change, negative = growth inhibition, most hits filed as inhibitors | AID 686979 | 420,000 compounds, 12% hits | chicken DT40 Tdp1-/-;hTDP1 cells + 20 nM CPT, ATP luminescence, 48 h; note: potency is the fitted concentration of half-maximal effect; nearly all actives have a fitted effect of over 55% in size
#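 Cell growth measured by CellTiter-Glo luminescence after a minimum 48 h, 37 C compound exposure with 20 nM CPT in Tdp1-knockout DT40 cells stably expressing hTDP1, seeded 400/well; qHTS titration format.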
# Six1-Eya2 blk: inhibitors of human Six1/Eya2 interaction; Q15475+O00167; AlphaScreen GST-Six1/His-Eya2 binding, biochemical; stronger effect = lower value; activity change, % (no concentration beside the values); 360,000 compounds, 0.56% hits; in the data active = activity change below about -65%; inconclusive = mostly about -30% to -63%
# Target sequence (O00167 whole entry, looked up): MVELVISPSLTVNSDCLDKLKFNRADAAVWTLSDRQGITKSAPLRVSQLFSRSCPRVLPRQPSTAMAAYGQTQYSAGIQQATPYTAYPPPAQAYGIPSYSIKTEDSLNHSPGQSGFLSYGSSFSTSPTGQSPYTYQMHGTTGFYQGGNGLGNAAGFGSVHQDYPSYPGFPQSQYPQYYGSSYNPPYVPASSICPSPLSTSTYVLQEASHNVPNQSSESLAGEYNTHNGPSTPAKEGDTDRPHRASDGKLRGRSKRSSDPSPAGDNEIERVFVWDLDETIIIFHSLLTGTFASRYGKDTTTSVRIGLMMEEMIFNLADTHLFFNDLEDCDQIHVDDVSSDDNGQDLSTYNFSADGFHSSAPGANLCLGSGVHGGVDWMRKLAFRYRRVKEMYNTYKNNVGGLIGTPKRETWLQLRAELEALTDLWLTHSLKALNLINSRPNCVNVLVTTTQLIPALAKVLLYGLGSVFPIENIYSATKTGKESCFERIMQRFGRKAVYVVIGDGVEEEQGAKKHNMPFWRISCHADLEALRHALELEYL
# Target sequence (Q15475 whole entry, looked up): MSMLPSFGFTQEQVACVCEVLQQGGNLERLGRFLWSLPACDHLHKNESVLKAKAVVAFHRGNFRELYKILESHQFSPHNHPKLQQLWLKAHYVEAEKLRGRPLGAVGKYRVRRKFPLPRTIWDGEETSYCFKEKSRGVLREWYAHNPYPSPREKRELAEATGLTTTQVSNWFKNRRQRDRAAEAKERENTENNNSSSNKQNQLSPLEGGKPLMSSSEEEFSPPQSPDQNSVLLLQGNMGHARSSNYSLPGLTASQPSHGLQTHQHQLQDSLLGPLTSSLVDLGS
#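 Compounds are tested against tagged Six1 and Eya2 proteins bridged by glutathione donor and nickel acceptor beads; after a one-hour incubation at 37 °C without light, AlphaScreen emission is recorded.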
# The depositor's hits bear a star; ? = inconclusive; . = not tested or not shown; [ ] = another dose, or the depositor's remark. Unless noted, calls come from the whole dose curve; as a rule, active = well fitted curve in the direction sought with a large enough effect; inconclusive = small, poorly fitted or top-dose-only effect, or another doubt; inactive = no such curve, though single readings can be large; an effect the other way counts as inactive or inconclusive. % is set by controls: 0 for no effect and ±100 for the full control effect.
SMILES,IL1B secr inh,TDP1 inh,DT40 TDP1 no CPT,CtBP-E1A blk,TDP1 cell CPT,Six1-Eya2 blk
Cc1c(C)n(C)c2ccc([N+](=O)[O-])cc12,16,3%,-1%,-7,4%,-1
O=C(O)CSc1nnc(-c2cccs2)n1-c1ccc(Cl)cc1,-7,5%,29µM*,2,?,-2
Oc1ccc(/C=N/Nc2ccc(Cl)nn2)cc1O,45,.,15µM*,.,?,?
CCOc1ccc(CCNC(=O)c2cc3c(=O)n(C)c4ccccc4c3s2)cc1OCC,.,2%,?,.,-29%,.
O=C(O)c1cccc(-c2nnn(Cc3ccccc3)n2)c1,30,2%,3%,3,-1%,1
N#Cc1ccc(C(=O)N2CCCCC2c2cc(C(=O)Nc3ccc4c(c3)OCO4)no2)cc1 (stereo unspecified),-16,.,23µM*,-6,?,-18
CN1CCN(C(=O)c2cc3nc(-c4ccccc4)cc(C(F)(F)F)n3n2)CC1,-11,-2%,?,11,?,3
COC(=O)[C@@H]1C[C@@]2(O)[C@H](O)[C@H](O)[C@H](O)C[C@H]2N1Cc1ccc(N2CCOCC2)cc1,.,-6%,.,.,.,.
O=S(=O)(NCCc1ccc(F)cc1)c1cc(C(F)(F)F)ccc1Br,-13,.,-18%,1,-19%,5
CCc1ccc2c(c1)/C(=C/C(=O)c1cccs1)C(=O)N2,-106*,9%,5.2µM*,-1,3.3µM*,-2
COC(=O)c1ccc(CSc2nnc(NC(=O)C3CCCO3)s2)cc1 (stereo unspecified),26,6%,-28%,-3,1%,14
CC(=O)c1cnn(-c2c(Cl)cc(Cl)cc2Cl)c1C,10,4%,18µM*,.,16µM*,5
CCCOc1ccc(C(=O)CCNc2ccc(C)c(Cl)c2)cc1,-12,1%,-15%,0,-23%,3
CC(C)CCn1c(=O)c2ccccc2n2c(CCl)nnc12,.,4%,23µM*,-10,?,-12
CCOc1ccc(C(=O)NC(=S)Nc2ccccc2N2CCCCC2)cc1[N+](=O)[O-],2,3%,?,?,18µM*,-28
O=C(c1cc(-c2ccccc2)on1)N(Cc1cccnc1)C(c1ccccn1)c1nc2ccccc2[nH]1 (stereo unspecified),25,.,?,-16,?,5
Cc1c(Cl)cccc1NC(=O)c1cccc(NC(=O)N2CCSc3ncccc32)c1,.,6%,?,.,?,.
CCSc1nnc(NC(=O)CSc2nccn2-c2cc(C)cc(C)c2)s1,4,9%,-3%,7,-3%,-2
Cc1nnc(NC(=O)CSc2nc3ccccc3[nH]2)s1,25,-13%,9%,-14,-13%,1
O=C(CCC(=O)c1ccc(F)cc1)Nc1cccc(S(=O)(=O)Nc2cccc(Cl)c2)c1,8,6%,23µM*,2,15µM*,-4
CCOC(=O)c1c(C)[nH]c(C(=O)CN(C)CC(=O)Nc2ccccc2C(F)(F)F)c1C,16,0%[56.1 µM],?,-2,-26%,-7
Cc1nnc(-c2ccco2)c2cn(-c3cccc(Br)c3)nc12,.,6%,23µM*,?,?,?
Nc1cccc2c(O)cccc12,12,.,-12%,-1,-14%,-11
O=C(NNC(=S)NC(=O)c1cccc([N+](=O)[O-])c1)c1ccc(Br)cc1,73,.,21µM*,-11,16µM*,16
CCOc1ccc(N2CC(O)=C(c3ccccc3)C2=N)cc1,-3,-2%,?,-16,3%,-3
SMILES,IL1B secr inh,TDP1 inh,DT40 TDP1 no CPT,CtBP-E1A blk,TDP1 cell CPT,Six1-Eya2 blk
CCCC[C@@H]1CNC(=S)N1CCC12CC3CC(CC(C3)C1)C2,5,8%,18µM*,-4,?,-8
CCN(CC)S(=O)(=O)c1ccc2c(c1)c(=O)c(C(=O)NCCc1ccc(OC)c(OC)c1)cn2C,-12,-9%,?,7,18µM*,2
O=C(Nc1nc(-c2ccccn2)cs1)C1COc2ccccc2O1 (stereo unspecified),94,5%,5.2µM*,?,3.3µM*,-91*
CCOC(=O)C1CCN(C(=O)Cn2ncc3c4ccccc4n(Cc4ccccc4)c3c2=O)CC1,.,-3%,7.3µM*,.,8.2µM*,.
O=C(O)c1sccc1S(=O)(=O)N1CCCCC1,12,.,0%,1,-2%,-1
Cc1noc(C)c1COc1cccc(C(=O)N(C)Cc2nc3ccccc3c(=O)[nH]2)c1,32,0%,-14%,1,-7%,-3
O=C(c1ccc2n[nH]nc2c1)N1CCN(c2ccc(C(F)(F)F)cn2)CC1,34,0%,?,9,16µM*,-1
NS(=O)(=O)c1ccc(CNC(=O)c2ccc(S(=O)(=O)C(F)F)cc2)cc1,-2,5%,-19%,1,-14%,5
Cc1cc2c(cc1C)-n1nnnc1C(N(C)Cc1ccccc1)C(=O)N2 (stereo unspecified),8,.,15µM*,0,21µM*,-9
CCOC(=O)c1ccc(NC(=O)C2COc3ccccc3O2)cc1 (stereo unspecified),-9,.,?,15,-10%,-4
CCN(Cc1ccc(OC)c(COC)c1)CC1CCCN(CCc2cccc(F)c2)C1 (stereo unspecified),?,.,?,0,?,1
CCOC(=O)Cn1nc(/C=C/c2ccccc2)ccc1=O,-3,-4%,-16%,-1,-19%,4
CCOc1ccc(CCNc2ncnc3onc(-c4ccc(Cl)cc4)c23)cc1,.,4%,8.2µM*,.,9.2µM*,.
CCN(CC)S(=O)(=O)c1ccc2c(c1)c(=O)c(C(=O)NCc1ccccc1Cl)cn2C,.,-5%,7.3µM*,.,9.2µM*,.
O=C1C=CN(Cc2ccccc2)C(c2ccccc2)C1 (stereo unspecified),-5,1%,-27%,-1,?,5
CN(C)S(=O)(=O)c1ccc(C(=O)Nc2nc(-c3cccs3)cs2)cc1,-3,1%,?,0,21µM*,-1
COC(=O)NCC(c1ccc2c(c1)OCO2)N1CCN(c2ccccc2)CC1 (stereo unspecified),14,3%,-25%,-8,?,-1
